From PubChem BioAssay (EPA / NIEHS)
Activity calls are given as the source filed them. Rule for the calls: active = hit-call score of the fitted dose curve at least 0.9, where 1 is the maximum; inactive = score below 0.9.

Columns and labels:
Conditions in all cases: mRNA level, 48 h; actives raise or lower the signal
[1] = read-out: solute carrier (SLCO1B1), SLCO1B1 (gene 10599); test: LTEA_HepaRG_SLCO1B1: Life Technologies and Expression Analysis (LTEA) Assay for solute carrier (SLCO1B1) using HepaRG (AID 2283530)
Summary of the method: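 Differentiated human HepaRG cells, plated 48 h, switched to serum-free induction medium and exposed in duplicate for 48 h to 8 half-log concentrations (top 100 uM) in 0.5% DMSO. SLCO1B1 mRNA by TaqMan qRT-PCR, normalized to ACTB/GAPDH/POLR2A.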

[2] = read-out: sulfotransferase 2A1 (SULT2A1), SULT2A1 (gene 6822); test: LTEA_HepaRG_SULT2A1: Life Technologies and Expression Analysis (LTEA) Assay for sulfotransferase 2A1 (SULT2A1) using HepaRG (AID 2283531)
Summary of the method: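 Differentiated human HepaRG cells in serum-free induction medium were exposed for 48 h to eight half-log concentrations (top 100 uM, 0.5% DMSO). SULT2A1 mRNA was measured by qRT-PCR, normalized to ACTB, GAPDH and POLR2A, and fitted bidirectionally against DMSO.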

[3] = read-out: Transforming Growth Factor (TGFA), TGFA (gene 7039); test: LTEA_HepaRG_TGFA: Life Technologies and Expression Analysis (LTEA) Assay for Transforming Growth Factor (TGFA) using HepaRG (AID 2283532)
Summary of the method: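 Differentiated human HepaRG cells, plated 48 h then switched to serum-free induction medium, were exposed in duplicate for 48 h to 8-point half-log series from 100 uM in 0.5% DMSO. TGFA mRNA measured by qRT-PCR, normalized to ACTB/GAPDH/POLR2A, bidirectional fit versus DMSO.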

TIMP1, TIMP1 (gene 7076) = test: LTEA_HepaRG_TIMP1: Life Technologies and Expression Analysis (LTEA) Assay for TIMP1 using HepaRG (AID 2283534);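 note: TaqMan qRT-PCR signal normalized to ACTB GAPDH and POLR2A housekeeping genes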
Summary of the method: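 Differentiated human HepaRG cells in serum-free induction medium were exposed 48 h to chemicals (8 half-log concentrations, top 100 uM, 0.5% DMSO). TIMP1 mRNA was quantified by TaqMan qRT-PCR, normalized to ACTB/GAPDH/POLR2A; bidirectional fit versus DMSO.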

[4] = read-out: Tumor necrosis factor receptor 1 (TNFRSF1A), TNFRSF1A (gene 7132); test: LTEA_HepaRG_TNFRSF1A: Life Technologies and Expression Analysis (LTEA) Assay for Tumor necrosis factor receptor 1 (TNFRSF1A) using HepaRG (AID 2283535)
Summary of the method: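 Differentiated human HepaRG cells were exposed in duplicate for 48 h in serum-free induction medium to eight concentrations (top 100 uM, half-log steps, 0.5% DMSO). TNFRSF1A mRNA was quantified by qRT-PCR, normalized to ACTB, GAPDH and POLR2A, then fitted bidirectionally against DMSO.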

[5] = read-out: UDP glucuronosyltransferase (UGT1A1), UGT1A1 (gene 54658); test: LTEA_HepaRG_UGT1A1: Life Technologies and Expression Analysis (LTEA) Assay for UDP glucuronosyltransferase (UGT1A1) using HepaRG (AID 2283538)
Summary of the method: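 Human liver HepaRG cultures receive test chemical for 48 h, up to 100 uM in 0.5% DMSO, with phenobarbital induction controls. UGT1A1 mRNA is measured by qRT-PCR and normalized to ACTB, GAPDH and POLR2A.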

[6] = read-out: Cellular tumor antigen p53 (Homo sapiens) (UniProt P04637); test: LTEA_HepaRG_TP53: Life Technologies and Expression Analysis (LTEA) Assay for Tumor Protein P53 (TP53) using HepaRG (AID 2283537)
Summary of the method: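 TP53 transcript measured by qRT-PCR, normalized to three housekeeping genes, after 48 h treatment of human HepaRG cultures with chemicals from 100 uM downward in half-log steps (0.5% DMSO vehicle, serum-free induction medium). Up- or down-regulation fitted against DMSO.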

[7] = read-out: UDP glucuronosyltransferase (UGT1A6), UGT1A6 (gene 54578); test: LTEA_HepaRG_UGT1A6: Life Technologies and Expression Analysis (LTEA) Assay for UDP glucuronosyltransferase (UGT1A6) using HepaRG (AID 2283539)
Summary of the method: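 Human HepaRG cells were dosed for 48 h in serum-free induction medium with 0.5% DMSO vehicle, eight-point half-log series from 100 uM, in duplicate. UGT1A6 mRNA was measured by qRT-PCR, normalized to ACTB, GAPDH, POLR2A, and fitted bidirectionally against DMSO.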

[8] = read-out: Thyroid Hormone Responsive (THRSP), THRSP (gene 7069); test: LTEA_HepaRG_THRSP: Life Technologies and Expression Analysis (LTEA) Assay for Thyroid Hormone Responsive (THRSP) using HepaRG (AID 2283536)
Summary of the method: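 Differentiated human HepaRG cells were exposed in duplicate for 48 h in serum-free induction medium to eight concentrations (top 100 uM, half-log steps, 0.5% DMSO). Expression was quantified by TaqMan qRT-PCR, normalized to ACTB, GAPDH and POLR2A, with bidirectional fitting against DMSO.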

[9] = read-out: Transforming Growth Factor (TGFB1), TGFB1 (gene 7040); test: LTEA_HepaRG_TGFB1: Life Technologies and Expression Analysis (LTEA) Assay for Transforming Growth Factor (TGFB1) Transporter using HepaRG (AID 2283533)
Summary of the method: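 Differentiated human HepaRG cells in serum-free induction medium were exposed in duplicate for 48 h to eight concentrations (top 100 uM, half-log steps, 0.5% DMSO). TGFB1 mRNA was quantified by qRT-PCR, normalized to ACTB, GAPDH, POLR2A, and fitted bidirectionally against DMSO.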

Chain of Cellular tumor antigen p53 (Homo sapiens) (P04637 whole entry, looked up): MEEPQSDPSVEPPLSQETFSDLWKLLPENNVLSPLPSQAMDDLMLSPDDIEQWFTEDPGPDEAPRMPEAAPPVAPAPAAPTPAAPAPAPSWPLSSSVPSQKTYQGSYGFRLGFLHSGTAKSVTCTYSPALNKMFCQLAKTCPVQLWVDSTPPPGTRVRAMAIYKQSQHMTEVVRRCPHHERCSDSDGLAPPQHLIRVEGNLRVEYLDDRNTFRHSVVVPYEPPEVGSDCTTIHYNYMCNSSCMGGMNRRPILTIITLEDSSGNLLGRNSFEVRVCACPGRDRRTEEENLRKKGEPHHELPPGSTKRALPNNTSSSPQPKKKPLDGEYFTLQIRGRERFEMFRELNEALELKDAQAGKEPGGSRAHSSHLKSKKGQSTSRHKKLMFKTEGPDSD

O=C(Nc1ccccc1)c1ccccc1I
outcome [1]: inactive
outcome [2]: inactive
outcome [3]: inactive
outcome (TIMP1, TIMP1 (gene 7076)): inactive
outcome [4]: inactive
AC50 [5]: 13.1 µM (active)

CN(C)[C@@H]1C(=O)C(C(N)=O)=C(O)[C@@]2(O)C(=O)C3=C(O)c4c(O)cccc4[C@@](C)(O)[C@H]3C[C@@H]12
outcome [1]: inactive
outcome [2]: inactive
outcome [3]: inactive
outcome (TIMP1, TIMP1 (gene 7076)): inactive
outcome [4]: inactive
outcome [6]: inactive
outcome [5]: inactive
outcome [7]: inactive

C1=Cc2cccc3cccc1c23
outcome [1]: inactive
outcome [2]: inactive
outcome [3]: inactive
outcome (TIMP1, TIMP1 (gene 7076)): inactive
outcome [4]: inactive
outcome [5]: inactive
outcome [7]: inactive

ClC1=C(Cl)C2(Cl)C3C(Cl)C=CC3C1(Cl)C2(Cl)Cl (stereo unspecified)
outcome [1]: inactive
outcome [2]: inactive
outcome [3]: inactive
outcome (TIMP1, TIMP1 (gene 7076)): inactive
outcome [4]: inactive
AC50 [5]: 2.86 µM (active)

OCCCBr
outcome [1]: inactive
outcome [2]: inactive
outcome [3]: inactive
outcome (TIMP1, TIMP1 (gene 7076)): inactive
outcome [4]: inactive
outcome [5]: inactive

Cc1cccc(N)c1N
AC50 [1]: 50 µM (active)
outcome [2]: inactive
outcome [3]: inactive
outcome (TIMP1, TIMP1 (gene 7076)): inactive
AC50 [8]: 32.3 µM (active)
outcome [6]: inactive
AC50 [5]: 17.2 µM (active)

CN(C)c1ccccc1
outcome [1]: inactive
outcome [2]: inactive
outcome [3]: inactive
outcome (TIMP1, TIMP1 (gene 7076)): inactive
outcome [4]: inactive
outcome [5]: inactive
outcome [7]: inactive

CO[C@@H]1[C@H](OC(=O)NC(=O)CCl)CC[C@]2(CO2)[C@H]1[C@@]1(C)O[C@@H]1CC=C(C)C
outcome [1]: inactive
outcome [2]: inactive
outcome [3]: inactive
outcome (TIMP1, TIMP1 (gene 7076)): inactive
outcome [4]: inactive
outcome [5]: inactive
outcome [7]: inactive

CCOC(=O)[C@]1(c2ccccc2)Oc2ccccc2[C@@H]1N
AC50 [1]: 90.6 µM (active)
AC50 [2]: 93.2 µM (active)
AC50 [3]: 70.9 µM (active)
AC50 [4]: 90.8 µM (active)
AC50 [5]: 83.1 µM (active)
AC50 [7]: 80 µM (active)

N#CC(Br)Br
outcome [1]: inactive
outcome [3]: inactive
outcome [9]: inactive
outcome (TIMP1, TIMP1 (gene 7076)): inactive
outcome [4]: inactive
outcome [8]: inactive
outcome [5]: inactive

Clc1ccc(C(c2ccc(Cl)cc2)C(Cl)Cl)cc1
outcome [1]: inactive
outcome [2]: inactive
outcome [3]: inactive
outcome (TIMP1, TIMP1 (gene 7076)): inactive
outcome [4]: inactive
outcome [6]: inactive
AC50 [5]: 6.66 µM (active)
outcome [7]: inactive

CCCSC(=O)N(CCC)CCC
outcome [1]: inactive
outcome [2]: inactive
outcome [3]: inactive
outcome (TIMP1, TIMP1 (gene 7076)): inactive
outcome [4]: inactive
outcome [6]: inactive
outcome [5]: inactive

O=P(OCCCl)(OCCCl)OCCCl
outcome [1]: inactive
outcome [2]: inactive
outcome [3]: inactive
outcome (TIMP1, TIMP1 (gene 7076)): inactive
outcome [4]: inactive
outcome [5]: inactive

c1ccc2c(c1)oc1ccccc12
outcome [1]: inactive
outcome [2]: inactive
outcome [3]: inactive
outcome (TIMP1, TIMP1 (gene 7076)): inactive
outcome [5]: inactive

CS(=O)(=O)NC(=O)c1cc(Oc2ccc(C(F)(F)F)cc2Cl)ccc1[N+](=O)[O-]
outcome [1]: inactive
outcome [2]: inactive
outcome [3]: inactive
outcome (TIMP1, TIMP1 (gene 7076)): inactive
outcome [4]: inactive
outcome [6]: inactive
AC50 [5]: 3.32 µM (active)
outcome [7]: inactive

CCCCCCCCOC(=O)c1ccc(C(=O)OCCCCCCCC)c(C(=O)OCCCCCCCC)c1
outcome [2]: inactive
outcome [3]: inactive
outcome (TIMP1, TIMP1 (gene 7076)): inactive
outcome [4]: inactive
outcome [8]: inactive
outcome [5]: inactive
outcome [7]: inactive

CCCCC(CC)COC(=O)c1ccc(C(=O)OCC(CC)CCCC)c(C(=O)OCC(CC)CCCC)c1 (stereo unspecified)
outcome [1]: inactive
outcome [2]: inactive
outcome [3]: inactive
outcome (TIMP1, TIMP1 (gene 7076)): inactive
outcome [4]: inactive
outcome [6]: inactive
outcome [5]: inactive
outcome [7]: inactive
